Bioassay records (PubChem BioAssay)
A selection: hits, their analogues and other compounds. The true share with any hit is near 0.96%.
sEH inhibitor – inhibitors of human soluble epoxide hydrolase | hit rate 0.34% among 91,000 | recombinant human sEH enzymatic activity assay | inhibition, % at 2 µM | P34913; in the data active = inhibition above about 80%
Target sequence (P34913 whole entry, looked up): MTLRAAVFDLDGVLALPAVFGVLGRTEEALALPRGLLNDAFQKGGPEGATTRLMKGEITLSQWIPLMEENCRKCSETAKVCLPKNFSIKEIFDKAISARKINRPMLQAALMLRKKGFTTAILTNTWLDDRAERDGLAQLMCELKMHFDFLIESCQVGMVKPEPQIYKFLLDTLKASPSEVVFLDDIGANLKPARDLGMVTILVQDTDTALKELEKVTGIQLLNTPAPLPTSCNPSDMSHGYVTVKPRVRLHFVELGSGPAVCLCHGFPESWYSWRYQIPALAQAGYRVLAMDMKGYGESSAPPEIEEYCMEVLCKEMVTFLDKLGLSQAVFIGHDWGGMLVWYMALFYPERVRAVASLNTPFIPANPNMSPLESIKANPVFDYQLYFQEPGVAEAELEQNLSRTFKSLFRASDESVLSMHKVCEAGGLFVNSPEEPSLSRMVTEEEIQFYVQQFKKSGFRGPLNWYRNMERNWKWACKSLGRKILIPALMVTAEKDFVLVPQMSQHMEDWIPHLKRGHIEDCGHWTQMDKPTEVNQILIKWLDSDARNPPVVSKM
sEH activator – activators of human soluble epoxide hydrolase; P34913; purified human sEH enzymatic activity, activator screen; activation, % at 2 µM; hit rate 0.04% among 91,000; in the data active = activation above about 37%
cytoskel mod – cytoskeleton assembly modification; AID 836; HUVEC TNFa F-actin phalloidin imaging, high content; inhibition, % at 2 µM; hit rate 0.18% among 91,000;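 active = inhibition above the batch mean plus 3 SD and confirmed as a hit by visual image inspection, cut at about 30% in these data, passing the limit was not always enough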
Phagocytosis inh – macrophage phagocytosis inhibition; inhibition, % at 5 µM; hit rate 0.07% among 110,000; J774A.1 macrophage IgG-bead phagocytosis, imaging; AID 1029;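 active = inhibition above the mean of the plate negative controls plus 5 SD, cut at about 13% in these data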;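 also: phagocytic index as fraction of beads internalized from green versus red external bead signal; plate controls were DMSO negative control for no effect and cytochalasin-D positive control for full effect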
sdo1 growth – restores growth of sdo1-depleted yeast | S. cerevisiae sdo1-depleted JHY4D growth rescue, OD600 30 h; active compounds read high; pdr5 snq2 efflux-pump mutant strain | z-score at 10 µM | hit rate 0.21% among 140,000;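 active = z-score above 3 at both the 24 hr and the 30 hr optical density reads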;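 also: z-score against mean and SD of all compound wells on the same plate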
E-sel TNF inh – TNF alpha driven E-selectin expression inhibition; inhibition, % at 2 µM; hit rate 0.71% among 120,000; AID 1246; HUVEC TNFa-induced E-selectin immunofluorescence, high content;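 active = inhibition above the batch mean plus 3 SD, and confirmed as a hit on visual image review, cut at about 43% in these data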;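 also: 0% = TNF-stimulated DMSO wells and 100% = unstimulated control wells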
Numbers without * were called inactive; . = no result given; + = active, no number; [ ] = dose if it differs, or a comment.

SMILES	sEH inhibitor	sEH activator	cytoskel mod	Phagocytosis inh	sdo1 growth	E-sel TNF inh
Cc1c(NC(=O)CN2CC(C)OC(C)C2)c(=O)n(-c2ccccc2)n1C (stereo unspecified)	1.4	-2.7	8.9	0.4	0.49	66.0*
CN(C)CCCN(Cc1ccccc1)C(=S)Nc1ccc(OC(F)F)cc1	.	.	.	-7.7	0.53	.
COc1ccc(C(=O)NCc2ccc3c(c2)OCO3)cc1S(=O)(=O)NCc1ccc(Cl)cc1	.	.	.	-4.9	0.28	-9.9
COC(=O)CSc1nc(N)nc(C)c1Br	.	.	-28.6	-0.6	-0.48	62.8*
O=C(NNC(=O)[C@@H]1CCCC[C@@H]1C(=O)O)Nc1ccccc1	.	.	.	-5.4	1.14	.
Cn1c(SCc2ccc(C#N)cc2)nnc1-c1cccc(Cl)c1	1.9	-2.5	2.7	-0.5	-0.21	60.1*
COc1ccc(C(=O)C(CO)Oc2ccccc2OC)cc1OC (stereo unspecified)	0.9	-1.3	2.9	-0.2	0.53	73.4*
Clc1ccccc1-c1nnc2sc(-c3ccccn3)nn12	-35.5	37.7*	11.7	.	-0.61	4.1
CCC(C)(C)NC(=O)CN(C(=O)c1snc(C(N)=O)c1N)c1ccc(OC)c(OC)c1	-7.0	5.1	1.9	-0.8	-0.39	76.2*
COc1ccc(C2C(C#N)=C(SCC(=O)Nc3ccc(C)cc3)NC3=C2C(=O)CC(C)(C)C3)cc1 (stereo unspecified)	-8.8	10.2	6.3	-3.4	0.26	65.7*
Cc1cc(S(=O)(=O)N2CCN(c3ccccc3O)CC2)c(C)s1	-0.1	3.7	5.7	.	-0.61	56.8*
COc1ccc(CNc2nc(NCc3ccc(OC)c(OC)c3)n(C(=O)c3cccs3)n2)cc1OC	-6.0	6.3	11.2	-0.6	-0.75	.
Cc1cc(OCC(=O)Nc2ccncc2)c(C)cc1Br	2.5	-3.7	15.4	-1.1	-1.86	66.4*
Cc1c(C(=O)OCC(=O)Nc2c(C)n(C)n(-c3ccccc3)c2=O)oc2ccccc12	.	.	.	.	.	-0.8
COC(=O)c1cc(C#N)c(N(C)Cc2ccccc2)nc1C	11.6	-8.9	19.4	-1.9	-1.75	0.1
CN(CC(=O)N1CCCC1)S(=O)(=O)c1cc(Cl)ccc1Cl	-8.4	11.6	-13.3	25.2*[artifact]	2.74	9.9
CCN(CC)S(=O)(=O)c1ccc(N2CCOCC2)c(NC(=O)c2cnccn2)c1	.	.	.	-2.9	0.21	11.1
CC(C)(C)C1=CC(=Nc2ccccc2N)C=C(C(C)(C)C)C1=O	.	.	.	.	1.16	.
Cc1n[nH]c(C)c1S(=O)(=O)N(CC(=O)Nc1ccc2c(c1)OCCO2)c1ccc(C(C)C)cc1	12.1	-10.1	0.5	1.1	0.38	.
CCCC(=O)C1=C(O)C(C(=O)OC)C(C)(C)CC1=Nc1ccc(N)cc1 (stereo unspecified)	6.0	-4.8	-17.7	-2.8	0.13	58.9*
CCc1cc(C(=O)NNC(=S)NCc2ccccc2)cs1	15.0	-14.3	-17.5	1.0	-0.02	-5.0
Cn1cc([N+](=O)[O-])c(C(=O)Nc2ccc(Br)cn2)n1	8.3	-2.9	-2.1	.	0.99	53.6*
O=C1C(C=NCCCN2CCCC2=O)=C(O)c2ccccc21	8.4	-7.2	4.9	-0.3	1.11	.
CC(C)c1c(O)cc(-c2ccncc2)n(-c2ccc(Cl)cc2)c1=O	.	.	.	3.4	1.1	68.5*
Cc1c(/C=N\NC(=O)c2ccc(F)cc2)cnn1C	.	.	.	-3.3	-0.12	-10.2
SMILES	sEH inhibitor	sEH activator	cytoskel mod	Phagocytosis inh	sdo1 growth	E-sel TNF inh
C=CS(=O)(=O)c1ccc(Oc2ccc(S(=O)(=O)C=C)cc2)cc1	.	.	.	-7.3	0.79	99.9*
CC(NC(=O)/C=C/c1cnc2ccccc2n1)C12CC3CC(CC(C3)C1)C2 (stereo unspecified)	.	.	.	-4.7	-1.9	.
CCN1C(=O)/C(=C\c2cn(-c3ccccc3)nc2-c2cccnc2)SC1=S	.	.	.	.	.	83.3*
CC(=O)NS(=O)(=O)c1ccc(NC(=O)CN2C(=O)C3C4C=CC(C4)C3C2=O)cc1 (stereo unspecified)	.	.	.	.	0.64	.
Cc1c(C(=O)N2CCN(c3ccccc3F)CC2)sc2ncn(CC(=O)N3CCOCC3)c(=O)c12	-8.9	7.5	88.3*	1.4	-0.1	57.5
CCCC(C)NC(=O)COc1ccc(S(=O)(=O)N2CCCC2)cc1 (stereo unspecified)	.	.	.	.	.	-4.7
Cc1sc2nc(SCC(=O)N3CCN(CCO)CC3)n(-c3ccccc3)c(=O)c2c1C	.	.	.	+	0.71	-19.4
C/C(N)=C(/C#N)C(=O)COC(=O)c1oc2ccccc2c1COC(C)C	.	.	.	.	.	1.6
CCCCNC(=O)c1nc2ncc(Br)cn2n1	-5.5	6.9	9.0	192.6*	1.31	-4.2
CCCc1nc(NCC2CCCO2)c2nnn(Cc3ccccc3)c2n1 (stereo unspecified)	5.0	-0.9	-9.3	.	-0.63	-7.8
COc1ccc(/C=N/Nc2c(Cl)cc(Cl)cc2Cl)cc1CN1CCOCC1	.	.	.	-1.9	-1.1	.
Cc1cc2nc3c(c(=O)n2[nH]1)CCCC3	-34.0	37.3*	5.6	4.4	0.83	-6.8
O=C(NCc1ccco1)C1CC(c2cccc([N+](=O)[O-])c2)=NO1 (stereo unspecified)	-5.7	7.0	25.8	-2.4	-0.28	100.0*
COc1cccc(CNC(=O)c2cc3oc4ccccc4c3n2C)c1OC	46.9	-46.6	.	0.2	-0.6	.
CCC(C)(C)n1nnnc1C(c1cc(OC)ccc1OC)N1CCN(Cc2ccccc2)CC1 (stereo unspecified)	.	.	.	.	.	-4.4
CCn1c(=O)c2ccccc2n2c(SCC(=O)NCc3cccs3)nnc12	-3.5	5.0	-2.3	-2.8	-0.14	.
NC(=O)CSc1nnc(-c2ccncc2)n1-c1ccc(Cl)cc1	.	.	.	.	1.33	.
COc1ccc(C(=O)NCCNC(C)=O)cc1S(=O)(=O)NCc1ccc(Cl)cc1	.	.	-0.2	1.2	0.05	57.1*
CCOc1ccc2nc(SCC(=O)NC3CCCc4ccccc43)sc2c1 (stereo unspecified)	.	.	.	69.7*[artifact]	-0.49	.
C=CCn1c(Cc2csc(N)n2)nnc1SCC(=O)OCC	-6.5	9.1	-6.2	-1.4	-0.51	1.4
CCOC(=O)Cc1csc(NC(=O)CN2C(=O)c3ccccc3S2(=O)=O)n1	.	.	.	-3.9	0.77	96.0*
COc1ccc(-c2nc(CNS(=O)(=O)c3ccc(OC)c(OC)c3)cs2)cc1	-19.5	17.6	-7.3	-0.4	0.34	58.2*
CCC(C)Nc1nc(OC(C(F)(F)F)C(F)(F)F)nc(OC(C(F)(F)F)C(F)(F)F)n1 (stereo unspecified)	-5.3	11.4	6.8	.	0.2	43.5*
CC(=O)NNc1nc2ccccc2s1	-3.0	0.9	2.1	.	0.73	.
CCCCc1ccc(/C=C2\C(=O)ON=C2c2ccccc2)s1	.	.	.	39.3*[artifact]	-0.8	.
O=C(Cc1csc(N2CCOCC2)n1)N/N=C/c1ccc(F)cc1	9.3	-9.2	5.3	4.0	0.44	-1.4
CCOC(=O)c1c(C)sc(Sc2ccc(Cl)cc2[N+](=O)[O-])c1OC	-1.6	0.7	-9.3	.	-1.37	11.5
O=C(COc1ccc(S(=O)(=O)NCc2ccccc2)cc1)NCC1CCCO1 (stereo unspecified)	6.9	-7.6	0.7	23.6*	0.5	-1.6
COc1ccc(-c2nnc(SCC(=O)N3CCOCC3)o2)cc1OC	.	.	.	-1.5	0.57	96.4*
